Assay results published in PubChem BioAssay (NCI).
This is part of a sample that, as a whole, favours compounds with a hit. Of some 79,000 tested, about 15% had one in any assay. Active and inactive are the calls of the source. No stated cut-off is given here; in the data, active means growth inhibition above about 70%; inactive means the rest.

Experiments:
[1] = NCI Yeast Anticancer Drug Screen. Data for the rad50 strain (AID 155);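 further: 0% = growth of vehicle-only cultures of the same strain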; conditions: S. cerevisiae rad50 strain growth inhibition; at 50.0 µM; active compounds read high
In short: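 Yeast carrying a defined DNA repair defect were exposed to test compounds, and growth was compared with vehicle-treated controls to give percent inhibition.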

[2] = NCI Yeast Anticancer Drug Screen. Data for the mec2-1 strain (AID 157); conditions: S. cerevisiae mec2-1 strain, at 50.0 µM, active compounds read high
In short: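 Compounds were applied to mec2-1 yeast cells. Their growth was then compared with that of vehicle-treated cultures to give growth inhibition.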

[3] = NCI Yeast Anticancer Drug Screen. Data for the sgs1 mgt1 strain (AID 161);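 further: 0% = growth of cultures given vehicle only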; conditions: S. cerevisiae sgs1 mgt1 strain, at 50.0 µM, active compounds read high
In short: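 Yeast cells carrying a defined DNA-repair defect were exposed to test compounds. Growth inhibition was measured relative to vehicle-treated controls.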

[4] = NCI Yeast Anticancer Drug Screen. Data for the cln2 rad14 strain (AID 165);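 further: 0% = growth equal to vehicle treated cultures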; conditions: S. cerevisiae cln2 rad14 strain, at 50.0 µM, active compounds read high
In short: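 Strain: cln2 rad14 yeast, altered in cell cycle control and DNA damage repair. Read-out: growth inhibition vs vehicle.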

[5] = NCI Yeast Anticancer Drug Screen. Data for the bub3 strain (AID 167); conditions: S. cerevisiae bub3 mutant strain, at 50.0 µM, active compounds read high
In short: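 Compounds were applied to a genetically altered yeast strain carrying a cell-cycle control defect. Growth inhibition was scored against vehicle-treated controls.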

[6] = NCI Yeast Anticancer Drug Screen. Data for the mlh1 rad18 strain (AID 175); conditions: S. cerevisiae mlh1 rad18 strain growth inhibition; at 50.0 µM; active compounds read high
In short: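 A repair-deficient yeast strain is exposed to test compound, and growth is scored relative to vehicle-treated controls.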

Measured: growth inhibition

CC(C)(C)C(C(N)=O)C(C)(C)C
inactive: [1] 4.4% | [2] 2.6% | [3] -6.1% | [4] 14.4% | [5] 10.8% | [6] -19.6%

O=C(CNc1ccc2c(=S)c3ccccc3[nH]c2c1)Nc1ccccc1-c1ccccc1NC(=O)CNc1ccc2c(=S)c3ccccc3[nH]c2c1
active: [1] 88.6% | [2] 92.5% | [3] 92.1% | [4] 90.8% | [5] 90.7% | [6] 85.9%

CC1CN(CC2COc3ccccc3O2)C(C)CN1 (stereo not given)
inactive: [1] 61.8% | [2] 17.4% | [3] 57.2% | [4] 58.5% | [5] 53.4% | [6] 34.2%

CC1=NC(=O)C(C)(c2ccccc2)N1CCc1ccccc1 (stereo not given)
inactive: [1] -0.05% | [2] 8.4% | [3] -8.75% | [4] -16.9% | [5] -10.6% | [6] -28.6%

Nc1ncnc2nc(I)[nH]c12
inactive: [1] -1.45% | [2] 1.25% | [3] -4.55% | [4] -6.75% | [5] 26.7% | [6] 7.3%

COc1ccc(CN2CCCN(Cc3ccc(OC)cc3OC)C2c2ccc(N(C)C)cc2)c(OC)c1
inactive: [1] 39.9% | [2] 14.5% | [3] 21.1% | [4] 3.6% | [5] 15.7% | [6] 12.1%

C/C(CC(C)(C)C)=N/NS(=O)(=O)c1ccc(C)cc1
inactive: [1] 7.7% | [2] -1.6% | [3] 9.8% | [4] 1.75% | [5] 5.45% | [6] 12.7%

CC(=O)O[C@H]1CCN2C(=O)C=CC(OCc3ccccc3)C12 (stereo not given in full)
inactive: [1] 3.8% | [2] -15.3% | [3] 11.1% | [4] 13.2% | [5] -5.95% | [6] 3.6%

Cc1ccc(CNC(=S)NC2CCCCC2)cc1C
active: [1] 87.6% | [2] 96% | [3] 94.2% | [4] 83.5% | [5] 90% | [6] 96.3%

N#Cc1c2c(n3c1[nH]c(=O)c1ccccc13)CCCC2
inactive: [1] 24.4% | [2] 10% | [3] 23.9% | [4] 11.9% | [5] -2.8% | [6] 10.8%

COc1c(OC2OC(CO)C(O)C(O)C2O)cc2c(c1OC)-c1ccc(OC)c(=O)cc1C(NC(C)=O)CC2 (stereo not given)
inactive: [1] 13.8% | [2] 8.75% | [3] 10.8% | [4] 11.7% | [5] 19% | [6] 20.4%

c1ccc(CCc2ccccn2)nc1
inactive: [1] 22.9% | [2] 0.8% | [3] -13.6% | [4] 7.2% | [5] 9.5% | [6] 1.45%

C1=N/C=C\C=C/c2ccc[n+](CCCCC[n+]3ccccc3-c3ccccn3)c21
inactive: [2] 63.5% | [4] 63.1% | [5] 36.7%
active: [1] 81.5% | [3] 86.8% | [6] 75.2%

CC(O)CNC(=O)Nc1ccccc1 (stereo not given)
inactive: [1] -26.9% | [2] -26.8% | [3] -9.8% | [4] -5.25% | [5] 3.95% | [6] -17.6%

O=[N+]([O-])C1CCCCC1
inactive: [1] -11.8% | [2] -34.6% | [3] 3.3% | [4] 17.6% | [5] -8.35% | [6] 14.1%

O=C(O)CSc1nc2cc(Cl)c(Cl)cc2[nH]1
inactive: [1] -9.75% | [2] -6.75% | [3] 1.35% | [4] -10.4% | [5] 13.1% | [6] -7.55%

C[N+]([O-])(CCO)Cc1ccccc1 (stereo not given)
inactive: [1] -1.45% | [2] -17.8% | [3] -6.1% | [4] 0.95% | [5] 4.75% | [6] -14.3%

NC(CSSCC(NC(=O)CNC(=O)OCc1ccccc1)C(=O)O)C(=O)O (stereo not given)
inactive: [1] -13.3% | [2] -38% | [3] -11.2% | [4] -62.8% | [5] -1.05% | [6] 2%

CCCCC(CN(C)C)C(=O)/C=C/c1ccccc1 (stereo not given)
inactive: [1] 23.2% | [2] 2.9% | [3] 32.9% | [4] -0.7% | [5] 17.4% | [6] 27.8%

C1COC2(C1)CCCO2
inactive: [1] 21.6% | [2] -0.5% | [3] -27.2% | [4] 3.5% | [5] 23.2% | [6] -2.95%

C[N+](C)(N)c1nc(N)c(C#N)c(C#N)c1C#N
inactive: [1] 13.6% | [2] -18.7% | [3] -10.9% | [4] -24.4% | [5] 5.1% | [6] 13.8%

CCCCCc1c(Cl)nc(Cl)nc1Cl
inactive: [1] -14.2% | [2] 11.2% | [3] 12.3% | [4] -38.8% | [5] 26.9% | [6] -18.1%

[O-][N+](CCO)(CCO)Cc1ccccc1
inactive: [1] 14.1% | [2] 1.05% | [3] 19.8% | [4] 6.2% | [5] 9.65% | [6] 26.6%

COC(=O)n1c(=O)oc2ccc(Br)cc21
active: [1] 99% | [2] 99.1% | [3] 99.4% | [4] 99.4% | [5] 99.5% | [6] 99.2%

O=C1CC2C(O)OC(O)C(C1)N2C(=O)OCC(Cl)(Cl)Cl (stereo not given)
inactive: [1] 10.8% | [2] -15.9% | [3] -8.55% | [4] 12.6% | [5] -17.4% | [6] -6.6%

Cc1c(COC(=O)NC(C)C)c(COC(=O)NC(C)C)c2n1CS(=O)(=O)C2
inactive: [1] -16.2% | [2] 6.55% | [3] -3.2% | [4] 7.3% | [5] -5.7% | [6] 6.35%

CC1(C)OCC2OC(n3cnc4c(N)nc(Cl)nc43)C(OS(C)(=O)=O)C2O1 (stereo not given)
inactive: [1] 3.75% | [2] 16.9% | [3] -13.2% | [4] 8.7% | [5] 4.15% | [6] 30%

O=[N+]1C=CC(=NN=c2ccn([O-])cc2)C=C1
inactive: [1] 33.9% | [2] 15.5% | [3] 8.65% | [4] 14.6% | [5] 8% | [6] 26.9%

OC(C/C(=N\Nc1ccccc1)c1ccc(F)cc1)(C(F)(F)F)C(F)(F)F
active: [1] 98.3% | [2] 98.8% | [3] 98.5% | [4] 97.8% | [5] 98.3% | [6] 98.6%

CCOC(=O)C1=C(Nc2cccc3ccccc23)OC/C1=N\NC(=O)c1ccccc1O
inactive: [1] 24.2% | [2] 28.6% | [3] 20.3% | [4] 14.8% | [5] 27.8% | [6] 12.8%

COc1cc(N(CCC#N)CCC#N)ccc1/C(N=Nc1ccccc1)=N/NC(=O)c1cc(Br)ccc1O
inactive: [1] 31.4% | [2] 37.1% | [3] 44.2% | [4] 3.3% | [5] 35.9% | [6] 21.4%

CC(=O)O[C@@H]1[C@H]2O[C@H]2[C@H]2O[C@@]2(COC(=O)c2ccccc2)[C@H]1OC(C)=O
inactive: [1] 12.8% | [2] -25.2% | [3] 24.4% | [4] -6% | [5] 0.75% | [6] -38.5%

COc1ccc(-c2nn(CCO)c(=O)c(C#N)c2-c2ccc(OC)cc2)cc1
inactive: [1] 28.9% | [2] 1.3% | [3] 6.65% | [4] 7.3% | [5] 13.7% | [6] 5.9%

CC(=O)c1ccc2c(Br)ccc3c2c1CC3
inactive: [1] 12.3% | [2] 10.3% | [3] 4.25% | [4] 10.4% | [5] 16.1% | [6] 9.55%

Nc1ccc(/C(=N\O)c2ccccc2)cc1
inactive: [1] 19.6% | [2] 13.9% | [3] 23.9% | [4] 0.8% | [5] -2.6% | [6] 10.1%

CC1=N[C@](C)(C2CC3C=CC2C3=O)COC1=O (stereo not given in full)
inactive: [1] -15.5% | [2] -18.5% | [3] -27% | [4] -1.9% | [5] -11.6% | [6] -5.45%

COC(=O)/C(=C\c1ccccc1[N+](=O)[O-])c1ccc2c(c1)OCO2
inactive: [1] 23.6% | [2] -10.1% | [3] 3.2% | [4] -38.5% | [5] 9.6% | [6] 14.4%

C=C1C(=O)OC2C1CCC1(C)CC(Br)C(=O)C(C)C21 (stereo not given)
inactive: [1] 1.7% | [2] -1.1% | [3] 13.9% | [4] 2.1% | [5] -5.85% | [6] -4.65%

CCN(CC)CCOc1ccc(Cc2nc3c([nH]2)c(=O)n(C)c(=O)n3C)cc1
inactive: [1] 21.6% | [2] 2.85% | [3] 14.2% | [4] 34.5% | [5] 5.1% | [6] 11.3%

N#CC1NCNC1N (stereo not given)
inactive: [1] 0.2% | [2] 0.65% | [3] -6.6% | [4] 1.15% | [5] -1.25% | [6] -16.8%
